Rows were chosen to be rich in hits. Some 2.3% of all compounds tested hit in one or more screens of this group.
Mcl1 Bid PPI: disrupts binding of human Mcl-1 to Bid peptide. Q07820. TR-FRET Mcl-1/Bid-Dy647 peptide binding, 1536-well. inhibition, % at 21.7 µM. 220,000 compounds, 0.97% hits;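 active = compounds that cut the binding signal by more than half at the single screening dose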;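 note: His-tagged Mcl-1 with europium anti-His antibody binding Bid BH3 peptide; 0% = Mcl-1 plus peptide wells and 100% = peptide-only wells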
Mcl1-Noxa inh: Mcl-1/Noxa interaction inhibition; Q07820; inhibition, % at 21.7 µM; TR-FRET Mcl-1/Noxa peptide binding, 2 h; 220,000 compounds, 1.5% hits;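 active = compounds that cut the protein-peptide binding signal by more than 50% relative to plate controls in a single-dose test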;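 note: His-tagged Mcl-1 with rhodamine Noxa BH3 peptide and terbium anti-His antibody; 0% = Mcl-1 plus Noxa peptide wells and 100% = peptide-only wells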
MCL1 BIM primary: disrupts human MCL1 binding to BIM-BH3 peptide | Q07820 | GST-MCL1 / FITC-Bim-BH3 fluorescence polarization | inhibition, % at 10.9 µM | 320,000 compounds, 0.68% hits | AID 2057;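 active = inhibition above the mean inhibition of all tested compounds plus 3 SD, set per campaign, cut at about 40% in these data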;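 note: 0% = DMSO wells and 100% = unlabeled Bim-BH3 peptide control; higher means more loss of mP so more displacement of Bim peptide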
Mcl-1 Bim block: inhibitors of Bim-Mcl-1 interaction, human. Q07820. Bead-based flow cytometry, Bim peptide-Mcl-1 binding. inhibition, % at 10 µM. 190,000 compounds, 0.1% hits; in the data active = inhibition above about 40%;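 note: 0% = no compound tracer wells and 100% = peptide blocker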
GLD-1 RNA inh: GLD-1-TGE RNA interaction inhibition (C. elegans); AID 2280; Q17339; purified GLD-1 + fluorescein TGE RNA, fluorescence polarization; 320,000 compounds, 0.44% hits; inhibition, % at 5.96 µM;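 active = percent inhibition above a per-plate cutoff, the plate mean of test compounds plus 3 SD, cut at about 30% in these data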;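 note: 0% = DMSO wells with GLD-1 and probe and 100% = wells lacking GLD-1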
Target sequence (Q17339 whole entry, looked up): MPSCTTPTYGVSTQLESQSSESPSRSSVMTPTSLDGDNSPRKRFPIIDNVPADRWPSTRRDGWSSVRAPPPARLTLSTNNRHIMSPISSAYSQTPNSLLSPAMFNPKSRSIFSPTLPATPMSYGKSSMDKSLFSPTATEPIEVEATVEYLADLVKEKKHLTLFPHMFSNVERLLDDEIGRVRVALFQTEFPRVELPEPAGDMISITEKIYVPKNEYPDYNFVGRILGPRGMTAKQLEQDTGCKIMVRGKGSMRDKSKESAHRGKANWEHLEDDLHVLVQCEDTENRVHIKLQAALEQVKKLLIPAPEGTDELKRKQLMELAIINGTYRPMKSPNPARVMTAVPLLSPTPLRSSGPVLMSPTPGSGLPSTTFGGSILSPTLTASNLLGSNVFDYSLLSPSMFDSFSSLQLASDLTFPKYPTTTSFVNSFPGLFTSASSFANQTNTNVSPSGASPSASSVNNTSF
BCLXL inh: Bcl-xL (human) inhibition; inhibition, % at 10.9 µM; 320,000 compounds, 0.7% hits; GST-Bcl-xL / FITC-Bim BH3 peptide fluorescence polarization;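 active = inhibition above the mean of all tested compounds plus 3 SD, cutoff set per campaign, cut at about 30% in these data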;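 note: 0% = DMSO wells and 100% = unlabeled Bim-BH3 peptide competitor; inhibitors lower millipolarization by displacing the labeled peptide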
Target sequence (Q07817 whole entry, looked up): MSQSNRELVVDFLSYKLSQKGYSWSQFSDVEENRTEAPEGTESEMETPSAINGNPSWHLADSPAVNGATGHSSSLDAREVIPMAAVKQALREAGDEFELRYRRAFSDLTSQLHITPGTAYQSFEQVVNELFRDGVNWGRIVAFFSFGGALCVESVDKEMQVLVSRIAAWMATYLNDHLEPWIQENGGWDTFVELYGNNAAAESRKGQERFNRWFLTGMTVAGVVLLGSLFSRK
Bcl-xL conf: Bcl-xL (human) inhibition, MCL1 counter-screen confirmation; inhibition, % at 10.9 µM; AID 2166; shares compounds with MCL1 BIM primary; GST-Bcl-xL / FITC-Bim BH3 peptide FP binding; 1,700 compounds, 54% hits;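 active = inhibition above a cutoff equal to the mean inhibition of all tested compounds plus 3 SD, cut at about 30% in these data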;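 note: 0% = DMSO wells and 100% = unlabeled Bim BH3 control peptide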
MCL1 inh confirm: confirmation of human MCL1 and BIM-BH3 interaction inhibitors; AID 2168; inhibition, % at 10.9 µM; 1,700 compounds, 61% hits; shares compounds with MCL1 BIM primary; GST-MCL1 / FITC-Bim-BH3 fluorescence polarization;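 active = inhibition above the average of all tested compounds plus 3 SD, cut at about 40% in these data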;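 note: 0% = DMSO wells and 100% = unlabeled Bim-BH3 control peptide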
An asterisk follows results filed as active; · = no result shown; + = active, no number.

SMILES	Mcl1 Bid PPI	Mcl1-Noxa inh	MCL1 BIM primary	Mcl-1 Bim block	GLD-1 RNA inh	BCLXL inh	Bcl-xL conf	MCL1 inh confirm
CN(C)CCn1c(SCc2ccccc2C#N)nc2c(sc3ccccc32)c1=O	·	·	-0.9	·	-21.2	5.6	·	·
Nc1ccc2c(c1)C/C(=C/c1ccco1)C2=O	-82.8	36.6	105.3*	-3.0	24.7	60.4*	97.3*	106.1*
CCN1CCc2c(sc(NC(=O)Nc3ccc(Cl)c(Cl)c3)c2C(N)=O)C1	2.3	44.2	86.7*	-3.0	-34.3	39.8*	54.2*	56.0*
COc1ccc(CNC(=O)Cc2cccs2)cc1	·	·	2.2	·	2.9	4.7	·	·
COCCCNc1c2c3c(cccc3[nH]c1=O)C(=O)c1ccccc1-2	-22.6	-190.5	124.2*	9.0	74.8*	116.9*	126.3*	136.9*
N#CC1=C(S)N(c2ccccc2)C(c2cccs2)NC1=O (configuration not stated)	1.4	-4.1	4.8	-3.0	-5.2	-2.8	·	·
OCC(Cc1ccccc1)Nc1c2ccccc2nc2ccccc12 (configuration not stated)	-24.7	22.9	40.1*	-3.0	15.7	27.8	21.6	24.3
COc1ccc(/C=C2\Oc3cc(OC(=O)N4CCOCC4)ccc3C2=O)cc1	-1.4	5.1	-5.0	·	1.2	5.8	·	·
O=C1c2ccccc2S(=O)(=O)c2cc(N3CCC(C(=O)N4CCCCC4)CC3)ccc21	·	·	-14.8	·	-14.6	17.5	·	·
CN1CC=C2C(C#N)=C(N)C(C#N)(C#N)[C@H](c3cccs3)[C@H]2C1	-14.2	10.6	118.1*	·	79.0*	112.1*	62.9*	70.8*
COc1cccc(C(=O)Nc2ccc3c(c2)C(=O)c2ccccc2C3=O)c1	73.5*	75.4*	77.1*	5.0	1.3	17.2	8.2	34.2
O=S(=O)(NCc1ccccc1)c1ccc(Cl)cc1	-18.4	-23.9	9.2	-6.0	-3.0	6.6	·	·
CCC(=O)Nc1ccc(C(=O)COC(=O)c2nc3nccc(C)n3n2)cc1	·	·	53.9*	·	8.4	2.9	1.2	52.3*
NS(=O)(=O)c1cc2c(cc1Cl)NC(c1ccccc1OCC(=O)O)NS2(=O)=O (configuration not stated)	·	·	1.8	·	-8.4	8.4	·	·
Cn1ncc(SCc2ccccc2)c(Cl)c1=O	-17.9	13.9	7.1	·	-3.7	7.6	·	·
CCOC(=O)c1nn(-c2ccc(OC)cc2)c(=O)c2c(N)scc12	-3.8	28.9	3.9	-4.0	5.8	-0.6	·	·
COc1ccc(S(=O)(=O)N(C)CC(=O)NCc2ccco2)cc1Cl	·	·	-4.7	·	3.9	-0.3	·	·
CC(=O)Nc1sc(N/N=C/c2ccccc2)nc1-c1ccc(C)cc1	-52.5	6.7	0.9	·	-0.1	2.7	·	·
Oc1cccc2cc3cccc(O)c3c(O)c12	-6.4	97.3*	50.8*	1.0	25.2	43.1*	43.4*	49.8*
COc1cccc(C(=O)Nc2ccncc2)c1	-19.7	3.7	45.1*	-1.0	9.8	6.8	-1.3	2.7
CCN(CC)CCN1C(=O)c2cccc3cc(N)cc(c23)C1=O	-42.9	-24.7	157.7*	·	72.0*	123.6*	128.1*	166.2*
CN(C)C(CNC(=O)CNC(=O)c1ccc2ccccc2c1)c1ccccc1 (configuration not stated)	·	·	-0.4	·	-1.7	1.7	·	·
O=C(CCCN1C(=O)/C(=C/c2ccco2)SC1=S)Nc1cccc(C(=O)O)c1	-34.3	14.8	60.1*	·	3.3	27.6	29.1	38.9
CC1(NC(=O)CCc2nc3sc4c(c3c(=O)[nH]2)CCCC4)CCS(=O)(=O)C1 (configuration not stated)	·	·	41.6*	·	1.9	10.5	9.5	44.3*
CC(=O)Oc1ccc2c(c1)O/C(=C\c1ccncc1)C2=O	-13.2	5.7	151.2*	·	92.6*	125.9*	89.7*	115.3*
SMILES	Mcl1 Bid PPI	Mcl1-Noxa inh	MCL1 BIM primary	Mcl-1 Bim block	GLD-1 RNA inh	BCLXL inh	Bcl-xL conf	MCL1 inh confirm
CC(=O)Nc1ccc2nc3c(=O)n(C)c(=O)n(C)c3nc2c1	-21.0	57.5*	190.3*	·	65.3*	131.8*	145.6*	190.1*
COCCNC(=S)N=Nc1c(O)[nH]c2ccc([N+](=O)[O-])cc12	-180.7	-2.8	2.2	·	-7.3	6.6	·	·
O=C(COC(=O)Cn1cnc2ccccc2c1=O)Nc1ccccc1OC(F)F	·	·	·	·	4.9	·	·	·
Nc1c(C(=O)Nc2ccc(S(=O)(=O)N3CCCC3)cc2)sc2nc3ccc(OC(F)(F)F)cc3cc12	-38.0	17.1	48.4*	1.0	22.9	57.3*	35.5*	41.7*
COc1ccc(C2C=C(c3ccc(Br)cc3)Nc3nc(N4C(=O)CCC4=O)nn32)cc1 (configuration not stated)	-72.2	-0.1	135.0*	-4.0	101.6*	123.0*	83.6*	100.3*
CCS(=O)(=O)N1Cc2ccccc2CC1C(=O)NCCc1ccccc1 (configuration not stated)	·	·	-4.7	·	3.4	2.2	·	·
CC1CCc2nn(CC(=O)Nc3ccc(F)cc3F)cc2C1 (configuration not stated)	-5.0	-0.7	5.2	-4.0	0.6	1.8	·	·
Cc1cc(C(=O)COc2cccc3cccnc23)c(C)n1C	-57.0	-3.6	177.0*	-4.0	150.6*	146.9*	14.4	8.3
Cc1cccc(-c2noc(CCCC(=O)NC3CCCC3)n2)c1	·	·	4.4	·	6.2	5.9	·	·
Cc1[nH]c2ccccc2c1CCNC(=O)c1c(N)no[n+]1[O-]	-23.2	20.8	2.5	-24.0	-1.3	3.1	·	·
CCCCn1c(N)c(N(C)C(=O)c2ccc(OCC3CCCO3)cc2)c(=O)[nH]c1=O (configuration not stated)	·	·	4.4	·	3.4	2.4	·	·
O=S(=O)(c1c(Cl)cc(Br)cc1Cl)N1CCN(C(=S)NC2CC2)CC1	·	·	·	·	2.5	·	·	·
COc1ccccc1CNC(=O)C1CCN(c2ncnc3c2nc2n3CCCCC2)CC1	·	·	-0.7	·	3.1	1.8	·	·
O=C(O)C(C(=O)/C=C/c1ccco1)=C1SCCS1	3.4	-4.9	51.4*	-1.0	4.3	25.6	22.7	55.8*
O=C1CN(C(=O)NCCC(=O)NC2CCCCC2)c2ccccc2N1	·	·	68.8*	·	6.8	8.1	2.7	-8.3
Cc1ccc(OCC(=O)N2CCC(N3CC(C)CC(C)C3)CC2)cc1 (configuration not stated)	·	·	0.5	·	9.0	4.7	·	·
O=C(CSc1nc2ccccc2c(=O)[nH]1)c1ccc(O)c(O)c1	-44.2	21.2	48.2*	0.0	-2.1	4.5	38.1*	66.3*

High-throughput results (PubChem)
